PubChem BioAssay AID588849 (Broad Institute, 2011)
Potency and affinity values are given separately. Activity calls are given as the source filed them. How the calls were made is not given here.

molecular target: CAAX prenyl protease 2 (Homo sapiens) (UniProt Q9Y256); test: inhibition of Ras-converting CAAX protease Rce1 – biochemical, yeast membranes, quenched-peptide fluorescence, cherry-pick, dose response (AID 588849); conditions: yeast membrane fractions expressing human Rce1, quenched-peptide fluorescence, 4 h; series mostly up to 10 µM; activity change, negative = inhibition: at the top concentration
Sequence (Q9Y256 whole entry, looked up): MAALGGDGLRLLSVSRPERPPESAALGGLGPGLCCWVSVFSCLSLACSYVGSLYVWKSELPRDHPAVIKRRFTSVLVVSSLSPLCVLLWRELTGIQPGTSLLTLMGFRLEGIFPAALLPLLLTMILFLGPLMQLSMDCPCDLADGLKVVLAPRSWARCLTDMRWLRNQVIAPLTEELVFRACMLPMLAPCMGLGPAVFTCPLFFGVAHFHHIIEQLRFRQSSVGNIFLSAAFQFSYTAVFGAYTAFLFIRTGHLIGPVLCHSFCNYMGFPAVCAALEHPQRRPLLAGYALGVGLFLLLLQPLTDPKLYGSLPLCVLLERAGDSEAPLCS

Activity change, negative = inhibition, inactive:
CN1CCN(C(=S)NC(=O)c2ccccc2Cl)CC1 0.21%
C=CCn1c(SCc2ccc(C#N)cc2)nnc1-c1ccc(C)cc1 -1.26%
COc1cc2c(cc1OC)C(C)N(C(=O)c1cc3c(=O)oc4ccc(C)cc4c3s1)CC2 (stereo not drawn) 14.6%
CCCCOc1ccc(Cc2c(COCC)[nH]c(=S)[nH]c2=O)cc1 -12.1%
COc1ccc([N+](=O)[O-])cc1CSc1ccccn1 3.93%
Cc1ccc(C2(COC(=O)C(C)C)CO2)c(OC(=O)C(C)C)c1 (stereo not drawn) -12.2%
CCNC(=S)NNC(=O)CCn1cc(C)cn1 -13.4%
CCCn1c(O)c(N=NC(=O)CNC(=O)Cc2ccc(OC)cc2)c2ccccc21 -2.73%
c1ccn2cc(-c3ccc4c(c3)OCCO4)nc2c1 -9.91%
CC(C)CNC(=O)COc1cccc(C(=O)NCc2ccccc2)c1 10.1%
CC(=O)Oc1ccc(C(=O)Nc2ccc(S(=O)(=O)NCC3CCCO3)cc2)cc1 (stereo not drawn) -7.42%
Cc1ccc(C(=O)c2c3ccc(C(F)(F)F)cc3[n+]([O-])n2CCCC(N)=O)cc1 9.34%
N#CC(/C(=N/S(=O)(=O)c1cccs1)c1ccccc1)c1nc2ccccc2[nH]1 (stereo not drawn) -7.48%
O=C(CCNC(=O)N1CC(=O)Nc2ccccc21)NCCc1cccc(F)c1 -24.6%
Cc1cc(C)c2nc(N(CCCN(C)C)C(=O)c3ccc4c(c3)CCCC4)sc2c1 2.44%
COC(C/C=C/C(=O)[C@H](C)OCc1ccccc1)OC -4.27%
CC(C)c1cc(=O)oc2c3c4c(cc12)CCCN4CCC3 -16%
Cc1ccc(S(=O)(=O)CC(=O)N2CCN(c3ccccc3F)CC2)cc1 10.6%
